The whole screen tested about 3,600 compounds, of which about 900 (25%) were called active. How the calls were made is not given here. These entries were drawn from the full list. Results with a measured potency or affinity are listed apart.

Among the data in PubChem BioAssay AID1117361 (Southern Research Institute, 2015) are outcome values, retold here.

The test has as its target Protein Tat (Human immunodeficiency virus type 1 group M subtype B (isolate HXB2)) (UniProt P04608). In words: HIV-1 Tat–TAR interaction blockers – biochemical, fluorescence polarization, FAM-labeled TAR RNA, counter-screen for Vif-APOBEC3G degradation inhibitor project, dose response (AID 1117361). To be noted: Tat-TAR RNA binding; series mostly up to 100 µM. A general note: Fluorescence polarisation rises when a labelled molecule tumbles more slowly, as on binding a larger partner.
Consider `Cc1ccc([C@H]2C(C(=O)O)=CC[C@@H](c3cccc(Cl)c3)N2S(=O)(=O)c2ccc(C)cc2)cc1`, for which the compound was classed as inactive.

Regarding `COc1ccccc1-n1nnnc1SCC(=O)Nc1cc(C)on1`, the call was inactive.

On to `O=c1cc2oc3cc(O)c(O)cc3c(-c3ccccc3O)c-2cc1O`, for which the compound was classed as inactive.

For `OC(CN1CCCCC1)CN1CCCCC1`, the result was inactive.

`CS(=O)(=O)N(CC(=O)N1CCN(Cc2ccccc2)CC1)c1ccc2c(c1)OCCO2`: the call was inactive.

Turning to `C[C@H](NC(=O)OCc1ccccc1)C(=O)NNC(=O)[C@H](C)NC(=O)OCc1ccccc1`, the compound was called inactive.

Turning to `CSCCC(CO)NC(=O)OCc1ccccc1` (configuration not stated), the result was inactive.

As to `O=C(Nc1nnc(C2CC2)o1)c1ccc(S(=O)(=O)N2CCCc3ccccc32)cc1`, the compound was classed as inactive.

In the case of `Cc1ccc(N2CC(NC(=O)N3CCN(C(=O)c4ccco4)CC3)CC2=O)cc1` (configuration not stated), the result was inactive.

For the compound `CSc1ccc(C2Nc3ccccc3-c3cc(C)nn32)cc1` (configuration not stated), the call was inactive.

For the compound `COc1ccc(S(=O)(=O)Nc2ccc3c(c2)OCO3)cc1C`, the result was inactive.

On to `O=C(Nc1ccc2c(c1)OCO2)c1cccc(S(=O)(=O)N2CCCC2)c1`, for which the compound was called inactive.

For the compound `O=S(=O)(Nc1ccc2c(c1)OCCO2)c1cnc[nH]1`, the outcome was inactive.

Consider `O=C(CCc1ccc(S(=O)(=O)NCCc2ccccc2)cc1)Nc1ccc2c(c1)OCO2`, for which the outcome was inactive.

Regarding `CS(=O)(=O)N1CCCCC1CCN1CCCCC1` (configuration not stated), the result was inactive.

Take `CC1(C)CC(=O)C(C2NCCc3ccccc32)=C(O)C1` (configuration not stated): the compound was classed as inactive.

Consider `CCN(CC)CC(=O)Nc1nn(-c2ccccc2)nc1C(N)=O`, for which the outcome was inactive.

On to `Cc1ccc(S(=O)(=O)n2cnc3ccccc32)c(C)c1`, for which the call was inactive.

Consider `CCCCNC(=O)c1c(O)c2cccc3c2n(c1=O)CCC3`, for which the result was inactive.

As to `N#CC1(c2ccc(NC(=O)c3ccccc3F)cc2)CCCC1`, the result was inactive.

On to `CCCCCn1c(CN2CCN(c3cc(Cl)ccc3C)CC2)nc2c1c(=O)[nH]c(=O)n2C`, for which the outcome was inactive.

Consider `CCOc1c(OC)cccc1C1CC(=O)Nc2cc3c(cc21)OCCO3` (configuration not stated), for which the compound was called inactive.

As to `CCc1ccccc1N(CC)C(=O)CCc1nc(-c2ccc(C)cc2)no1`, the outcome was inactive.

Regarding `NS(=O)(=O)c1ccc(NC(=O)COC(=O)CC2Sc3ccccc3NC2=O)cc1` (configuration not stated), the compound was classed as inactive.

As to `COc1cc(C(C2C(=O)CC(C)(C)CC2=O)C2C(=O)CC(C)(C)CC2=O)cc(OC)c1OC`, the outcome was inactive.

As to `O=C(Nc1cc(Cl)ccc1Oc1ccccc1)c1cnccn1`, the call was inactive.

For the compound `Cc1cn(C2CCCCO2)c(=O)[nH]c1=O` (configuration not stated), the compound was classed as inactive.

As for `CN(C)NC1CCS(=O)(=O)C1` (configuration not stated), the compound was classed as inactive.

Regarding `O=C(Cn1cnc2c(nnn2Cc2ccc(F)cc2)c1=O)NCc1ccco1`, the call was inactive.

`Cn1nnnc1SCC(=O)NCc1ccco1`: the result was inactive.

Take `COc1ccc2c(c1OC)C(=O)OC2Nc1nc(-c2cc3cc([N+](=O)[O-])ccc3oc2=O)cs1` (configuration not stated): the compound was called inactive.

In the case of `CCOc1ccc(CCNC(=O)C2CC(C)=CCC2C(=O)O)cc1OCC` (configuration not stated), the compound was classed as inactive.

For `COc1ccc2c(=O)c3c(=O)n(-c4ccc(C)cc4)c(-c4ccccc4)nc3oc2c1`, the outcome was inactive.

`CCC(Sc1nc2cc(OC)c(OC)cc2c(=O)n1Cc1ccco1)C(=O)NCCOC` (configuration not stated): the call was inactive.

Consider `CCN1/C(=C(\O)c2ccccc2)C(=O)c2ccccc2S1(=O)=O`, for which the result was inactive.

In the case of `COc1ccc(C2C(C#N)=C(N)Oc3n[nH]c(C)c32)cc1Cn1nnc2ccccc21` (configuration not stated), the compound was classed as inactive.

In the case of `NC(=O)C1CCN(C(=O)C23CC4CC(CC(C4)C2)C3)CC1`, the compound was called inactive.
